Rows were chosen to be rich in hits. Some 11% of all compounds tested hit in one or more screens of this group.
L3MBTL1 inh – qHTS Assay for the Inhibitors of L3MBTL1 | AlphaScreen L3MBTL1–H3K9me1 peptide binding | Potency, µM (titrated, usually from 57.1 µM), for the others: top-dose activity, negative = inhibition, usual class: inhibitors | hit rate 0.66% among 230,000 | Lethal(3)malignant brain tumor-like protein 1 (Homo sapiens), Q9Y468 | AID 485360, 2010; note: potency is the fitted concentration of half-maximal effect; % is set by controls: 0 for no effect and ±100 for the full control effect; nearly all actives have a fitted effect of over 60% in size
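L3MBTL1 50 nM + b-AHA-H3(1-15)K9me1 75 nM, 30 min RT; compound added, 30 min RT; streptavidin donor/Ni-chelate acceptor beads 10 ug/mL each final, 30 min RT dark; AlphaScreen read.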
PI5P4K alpha inh – qHTS for Inhibitors of phosphatidylinositol 5-phosphate 4-kinase (PI5P4K) | Phosphatidylinositol 5-phosphate 4-kinase type-2 alpha (Homo sapiens), P48426 | PI5P4Kalpha enzyme, ADP-Glo luminescence, 60 min; stronger effect = lower value | max response, % | hit rate 1.2% among 330,000; active = max response of -50% or lower; inconclusive = between -30% and -50%; inactive = -30% or higher; note: value at the top dose of about 77 µM; % is set by controls: 0 for no effect and ±100 for the full control effect
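PI5P4Kalpha ADP-Glo assay; 5 microM ATP final; 60 min RT reaction; HEPES pH 7.4/EGTA/CHAPS, 5% DMSO; controls lacking substrate or enzyme; luminescent end-point.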
BAZ2B block – qHTS Assay for Inhibitors of BAZ2B; AlphaScreen BAZ2B-H3K14Ac peptide displacement; Bromodomain adjacent to zinc finger domain protein 2B (Homo sapiens), Q9UIF8; Potency, µM (highest dose often 114 µM), inactives show at the top dose activity change, negative = inhibition, actives largely listed as inhibitors; hit rate 4.4% among 360,000; note: potency is the fitted concentration of half-maximal effect; % is set by controls: 0 for no effect and ±100 for the full control effect; nearly all actives have a fitted effect of over 60% in size
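AlphaScreen displacement of biotin-H3(5-23)K14Ac peptide (50 nM final) from BAZ2B (50 nM final) in PBS pH 7.4, 0.01% Tween-20; complex preformed 30 min RT, then compounds (top 110 uM) 30 min RT, beads 20 min dark.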
HP1b chromo inh – HTS for Inhibitors of HP1-beta Chromodomain Interactions with Methylated Histone Tails. AlphaScreen HP1-beta / biotin-H3K9me3 peptide binding. Potency, µM (titrated, usually from 114 µM), without a hit: at the top dose activity change, negative = inhibition, usual class: inhibitors. hit rate 0.56% among 390,000; note: potency is the fitted concentration of half-maximal effect; nearly all actives have a fitted effect of over 70% in size
Target sequence (P83916 whole entry, looked up): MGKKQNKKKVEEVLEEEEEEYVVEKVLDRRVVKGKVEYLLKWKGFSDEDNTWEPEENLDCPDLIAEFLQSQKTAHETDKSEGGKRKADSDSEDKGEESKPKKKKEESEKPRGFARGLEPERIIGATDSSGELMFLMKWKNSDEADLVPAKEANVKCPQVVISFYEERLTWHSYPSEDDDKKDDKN
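HP1-beta protein (50 nM final) preincubated 30 min at room temperature with biotinylated H3(1-18)K9me3 peptide (50 nM) in PBS pH 7.4, 0.01% Tween-20, then compound added for 30 min. AlphaScreen streptavidin donor/nickel chelate acceptor beads (10 ug/mL final), 30 min dark, luminescence read.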
G9a inh – qHTS Assay for Inhibitors of Histone Lysine Methyltransferase G9a | Histone-lysine N-methyltransferase EHMT2 (Homo sapiens), Q96KQ7 | G9a H3K9 monomethylation, AlphaScreen, 2 h | Potency, µM (top dose mostly 102 µM), for inactives: at the highest dose activity, negative = inhibition, usual class: inhibitors | hit rate 8.8% among 350,000; note: potency is the fitted concentration of half-maximal effect; % is set by controls: 0 for no effect and ±100 for the full control effect; nearly all actives have a fitted effect of over 75% in size
Target sequence (Q96KQ7 913-1193 limits assumed): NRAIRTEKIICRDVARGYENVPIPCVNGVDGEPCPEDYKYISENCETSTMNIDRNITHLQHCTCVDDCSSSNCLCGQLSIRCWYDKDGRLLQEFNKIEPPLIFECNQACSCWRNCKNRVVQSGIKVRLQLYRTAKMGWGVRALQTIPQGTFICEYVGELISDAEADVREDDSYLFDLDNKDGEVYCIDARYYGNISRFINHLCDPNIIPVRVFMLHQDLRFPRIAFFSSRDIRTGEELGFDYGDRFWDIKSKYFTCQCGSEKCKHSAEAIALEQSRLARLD
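Using a bead-based AlphaScreen, monomethylated H3K9 product from 2 h room-temperature reactions (G9a 20 nM, peptide 500 nM, SAM 20 uM) was detected with 0.5 ug/mL rabbit anti-H3K9me1 antibody.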
JMJD2A Tudor inh – qHTS Assay for Inhibitors of JMJD2A-Tudor Domain | Lysine-specific demethylase 4A (Homo sapiens), O75164 | Potency, µM (doses to about 114 µM), without a hit: at the top dose activity change, negative = inhibition, most hits filed as inhibitors | AlphaScreen JMJD2A-Tudor / H3K4me3 peptide binding | hit rate 4.4% among 390,000; note: potency is the fitted concentration of half-maximal effect; % is set by controls: 0 for no effect and ±100 for the full control effect; nearly all actives have a fitted effect of over 50% in size
Active calls of the source: *; u = inconclusive; x = no result given; ! = not confirmed by another sample; [ ] = remark or other dose. Unless noted, calls come from the whole dose curve; as a rule, active = well fitted inhibition curve with a large enough effect; inconclusive = small, poorly fitted or top-dose-only effect; inactive = no such curve, though single readings can be large or run the other way.

SMILES | L3MBTL1 inh | PI5P4K alpha inh | BAZ2B block | HP1b chromo inh | G9a inh | JMJD2A Tudor inh
COc1ccc(-c2cc(C(=O)N3CCN(c4ccccc4OC)CC3)c3cc(C(C)C)ccc3n2)cc1 | x | x | u | 20% | -8%[59 µM] | -25%
CCCCCCCCCCCCCCCC[N+](C)(C)C | 28% | -3 | 6% | 52% | 8.9µM*! | -1%
COC(=O)[C@H](Cc1ccccc1)N(Cc1ccccc1)S(=O)(=O)N(Cc1ccccc1)[C@@H](Cc1ccccc1)C(=O)OC | -2% | 3 | x | 48% | x | -6%
NCCc1c[nH]c2ccc(F)cc12 | 4% | x | -11% | x | u | x
O=C1NC(=O)N(CCNc2ncc(C(F)(F)F)cc2Cl)C(=O)C1Cc1ccc(Cl)cc1 (stereo unspecified) | -1% | -1 | -15% | 20% | 50µM* | -8%
C=CCn1c(O)c(/C(C)=N/NC(=S)Nc2ccccc2)c(=O)[nH]c1=O | x | -64* | -3% | 6% | -124%[59 µM] | u
CC1CCC(NCC(O)c2ccccc2)CC1 (stereo unspecified) | x | x | -3% | 37% | 7% | -13%
NP(=O)(OCCCc1ccccc1)Oc1ccccc1Cl (stereo unspecified) | 2% | 5 | 0% | 18% | x | -19%
CC(=O)[C@H]1[C@H](C#N)C[C@H]2[C@@H]3CC=C4C[C@@H](O)CC[C@]4(C)[C@H]3CC[C@@]21C | -6% | 0 | 6% | 26% | -6% | -14%
NCCCCN=C(N)N | x | x | x | x | 29%[12.7 µM] | x
CN1CCc2c(C#N)c(Cl)nc(Cl)c2C1 | -1% | 7 | -1% | 50% | 45µM* | -11%
O=C(CN1CCCCC1)c1cccc(Br)c1 | 1% | -3 | -4% | 45% | 8.9µM* | -5%
COc1ccc(CN2CCN(c3ccccc3)CC2)c(C)c1C | x | 2 | 50µM* | u | 11µM* | 4µM*
Cc1ccc(OCC(=O)N2CCN(Cc3ccc4c(c3)OCO4)CC2)cc1C | 2% | 2 | u | 16% | -8%[12.7 µM] | -15%
S=c1[nH]nc(-c2ccco2)n1Cc1ccccc1 | 3% | 4 | -25% | -6% | u | 7.1µM*
CCC(C)C(=O)OC1C(O)C2C(CN3CC(C)CCC3[C@]2(C)O)C2C[C@]34O[C@@]5(O)C(OC(=O)C(C)(O)C(C)O)CCC3(C)C5C(OC(C)=O)C(OC(C)=O)C4[C@@]21O (stereo partly specified) | x | x | x | x | 5%[2.33 µM] | x
NCC(O)c1cc(O)c(O)cc1F (stereo unspecified) | u | 0 | 1% | u | 9.5µM*! | 10µM*
CCOC(=O)C1=CC(=C2C(=O)N(CC)C(=S)N(CC)C2=O)c2ccccc2O1 | x | -22 | u | u | 25µM* | -26%
O=c1[nH]c(O)c(N=Nc2ccc(S(=O)(=O)N3CCOCC3)cc2)c(=O)[nH]1 | -16% | -15 | -27% | 37% | 13µM* | -26%
O=C(c1ccc(Cl)cc1)C1CCCN(Cc2cccc3cnccc23)C1 (stereo unspecified) | -21% | 1 | -26% | 20% | u | -31%
COc1ccc(/C=C2/C(=O)NC(=O)N(c3ccc(C)c(C)c3)C2=O)cc1CN1C(=O)c2ccccc2C1=O | 2% | -66* | 50µM* | -11% | 11µM* | 50µM*
N#CC(C#N)=NNc1ccc(OC(F)(F)F)cc1 | x | x | x | x | 10µM* | x
C=CCn1c(O)c(C(C)=Nc2cccc(C(=O)O)c2)c(=O)[nH]c1=O | 5% | -18 | -37% | 17% | 50µM* | 1%
Cc1cc(=O)n(-c2ccccc2)n1C | -2% | -2 | x | 24% | 17%[21.5 µM] | -14%
Cc1ccc(N2C(=O)NC(=O)C3(Cc4ccccc4N4CCN(c5ccccc5)CC43)C2=O)cc1 (stereo unspecified) | -4% | x | -32% | 14% | 7.1µM* | -33%
SMILES | L3MBTL1 inh | PI5P4K alpha inh | BAZ2B block | HP1b chromo inh | G9a inh | JMJD2A Tudor inh
CCCNc1nc(-c2cc(C(=O)Nc3ccccc3)on2)cc(C(C)C)n1 | x | -2 | x | 52% | x | -9%
O=C1NC(=O)C(=Cc2ccccc2Oc2ccc(F)cc2)C(=O)N1 | x | u | 16% | 42% | 10µM* | -2%
Cc1cccc(N2C(=O)NC(=O)/C(=C\c3cc(C)n(-c4sc5c(c4C#N)CCCC5)c3C)C2=O)c1C | 0% | -29 | u | -20% | 16µM* | u
Cc1ccccc1-n1c(/C=C/c2ccccn2)nc2ccccc2c1=O | x | -3 | -5% | 9% | 9% | -14%
Cc1cc(C)c(N)cc1C | -8% | 8 | -8% | 52% | -1%[0.501 µM] | -23%
CCC1(CC)C(=O)NC(=O)N(C)C1=O | x | x | x | x | 12%[12.7 µM] | x
CCOC(=O)c1ccc(N2C(=O)c3n[nH]c(-c4cccs4)c3C2c2ccc(OC)cc2OC)cc1 (stereo unspecified) | x | x | x | 2% | -2%[59 µM] | u
CN(Cc1ccccc1)Cc1ccccc1OC(=O)N(C)C | 6% | 0 | -4% | 32% | 45µM* | -14%
Clc1ccc(N2CC3CCC(C2)N3)nn1 | x | x | x | x | 24µM* | x
O=C1NC(=O)C(=Cc2ccc(SC3CCCCC3)o2)C(=O)N1 | u | -75* | 45µM* | 50µM* | 11µM* | u
O=C(O)Cc1cnc[nH]1 | x | -3 | x | 20% | 9.5µM*! | 7.1µM*
O=C1NC(=O)N(Cc2ccc(F)cc2)C(=O)/C1=C\C=C\c1ccco1 | x | -75* | 56µM* | 9% | 40µM* | -20%[11.4 µM]
CCCCn1c(=O)c(C=Nc2ccc(Cl)cc2)c(O)n(Cc2ccco2)c1=O | -8% | -4 | 3% | 69% | 32%[59 µM] | u
Cc1cc(/C=C2\C(=O)NC(=O)N(c3ccc(F)cc3)C2=O)c(C)n1-c1cccc(C(=O)O)c1 | u | -50* | -36% | 6% | 35µM* | -26%
COc1ccc(C(=O)Nc2nnc(S(=O)(=O)N(CC(C)C)c3ccc(C)cc3)s2)cc1OC | x | x | 86% | 103% | 0%[59 µM] | 55%
Clc1ccccc1CN1CCN(c2ccccc2Cl)CC1 | x | x | 35µM* | u | 13µM* | 5.6µM*
CN1C(=O)C(=Cc2ccc(N3CCOCC3)o2)C(=O)N(C)C1=O | -10% | -4 | -27% | 16% | u | 0%
C[C@@H]1NCCc2cc(O)c(O)cc21 | -1% | -3 | -4% | u | 1.8µM* | 20µM*
O=C(NCCc1ccc(Cl)cc1)C(=O)NCC(c1cccs1)S(=O)(=O)c1cccs1 (stereo unspecified) | x | x | 1% | 53% | 1%[59 µM] | -5%

Bioassay records deposited in PubChem by National Center for Advancing Translational Sciences (NCATS).
